Compound activity deposited in PubChem by National Center for Advancing Translational Sciences (NCATS).
In the library only some 2.4% were active in any assay of this set; here they are far more common.
D2 PAM-1: positively modulates the human D2 dopamine receptor allosterically; HEK293 T-REx D2, calcium flux, EC20 dopamine potentiation; potentiation, % at 10 µM; 0.34% of 340,000 active; AID 485347;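 active = potentiation over 3 SD above the plate norm, cut at about 30% in these data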
Target sequence (P14416 whole entry, looked up): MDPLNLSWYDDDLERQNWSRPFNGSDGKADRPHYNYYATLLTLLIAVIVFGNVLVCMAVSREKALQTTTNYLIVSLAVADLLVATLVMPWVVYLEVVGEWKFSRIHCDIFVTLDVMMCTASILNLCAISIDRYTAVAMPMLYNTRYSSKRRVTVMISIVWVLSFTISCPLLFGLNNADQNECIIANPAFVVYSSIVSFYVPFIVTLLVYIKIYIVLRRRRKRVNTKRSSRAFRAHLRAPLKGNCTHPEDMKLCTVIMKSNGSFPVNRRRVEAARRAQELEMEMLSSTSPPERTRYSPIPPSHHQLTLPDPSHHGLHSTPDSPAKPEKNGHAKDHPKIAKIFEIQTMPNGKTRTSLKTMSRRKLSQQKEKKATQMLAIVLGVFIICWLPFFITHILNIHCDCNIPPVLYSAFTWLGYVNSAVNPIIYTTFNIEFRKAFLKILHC
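Tetracycline-induced Hek293 Trex D2 cells, force-coupled to calcium, loaded with no-wash calcium dye. Compound added with 180 s kinetic read for agonism, then EC20 dopamine and a further 180 s read for potentiation.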
D2 antagonist: antagonizes the human D2 dopamine receptor. P14416. inhibition, % at 10 µM. 2% of 340,000 active. HEK293 TREx D2 cells, calcium flux, dopamine EC80; in the data active = inhibition above about 30%; inactive = below that, where a call was filed
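Calcium mobilization kinetics were recorded at 1 s intervals in tetracycline-induced HEK293 T-REx D2 cells, first for 180 s after compound addition and then 180 s after EC80 dopamine.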
D2 ag-1: human D2 receptor agonism in beta-arrestin assay. P14416. DiscoveRx PathHunter D2 beta-arrestin, luminescence, 90 min; 100% = 57 uM dopamine signal. activation, % (no concentration beside the values). 0.084% of 360,000 active. AID 624465; in the data active = activation above about 40%
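DiscoveRx PathHunter D2 beta-arrestin cells (2,100/well) attached overnight, then compound-stimulated 90 min at 37 C in HBSS/10 mM HEPES/0.1% Tween-20 buffer; beta-galactosidase complementation read by luminescence after 1 h at ambient temperature. Dopamine 57 uM final (EC100) as control.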
D2 ag-2: activates the human D2 dopamine receptor; P14416; HEK293 T-REx D2 cells, calcium flux agonist mode; activation, % at 2 µM; 0.53% of 340,000 active; AID 485358;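 active = activation over 3 SD above normal in the single-dose calcium agonist read, cut at about 30% in these data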
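Agonism is scored from calcium flux in a force-coupled, inducible HEK293 cell line expressing D2, read kinetically for 180 s after compound addition against dopamine controls.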
D2 PAM-2: human D2 receptor positive allosteric modulation; 0.23% of 360,000 active; potentiation, % (no concentration beside the values); DiscoveRx D2 beta-arrestin cells, luminescence, 90 min; 100% = 57 uM dopamine signal; P14416; AID 624464; in the data active = potentiation above about 50%
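D2 cells co-treated with compound plus 50 nM dopamine (EC20) for 90 min at 37 deg C to detect potentiation. Beta-arrestin recruitment was read as enzyme-fragment luminescence after 1 h at ambient temperature. Full response was set by 57 uM dopamine.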
Each line names hits and unclear results; the compound was inactive in the other large screens.

CCN(CC)C(=O)C1=C(C)NC(=S)NC1c1cccs1 (centres undefined)	D2 antagonist 30.7
N#Cc1c(NC(=O)/C=C/c2ccco2)sc2c1CCCC2	D2 antagonist 57.3
Cc1cccc(N2CCN(Cc3nc(-c4ccccc4Cl)oc3C)CC2)n1	D2 antagonist 40
Cc1nc2ccccn2c(=O)c1CCN1CCC(C(=O)c2ccc(F)cc2)CC1	D2 antagonist 94.8
COc1cccc(-c2cn3c(n2)sc2cc(C(=O)NCc4ccccc4F)ccc23)c1	none (no result: D2 antagonist, D2 ag-1, D2 PAM-2)
Cc1ccc(NC(=O)CN(C)C(=O)c2cccc(S(=O)(=O)NCc3ccccc3)c2)cc1	D2 antagonist 46
CCn1cc2nc(SCC(=O)Nc3cccc(Cl)c3C)n(Cc3ccc(Cl)cc3)c(=O)c2n1	none (no result: D2 antagonist, D2 ag-1, D2 PAM-2)
COc1ccc(NC(=O)CN(C)C(=O)c2oc3ccccc3c2C)cc1	D2 antagonist 31
Cn1nnc(NC(=O)CSc2nnnn2-c2ccc(F)cc2)n1	none (no result: D2 PAM-1, D2 antagonist, D2 ag-2)
COC(=O)c1cc(C(=O)Nc2ccc(S(=O)(=O)NC(C)(C)C)cc2)cc([N+](=O)[O-])c1	none
OCCC1CN(Cc2cccc3nonc23)CCN1C1CCCCC1 (centres undefined)	D2 antagonist 38
CC1CCC(NC(=O)CCCn2sc3ccccc3c2=O)CC1 (centres undefined)	D2 antagonist 39.0
CCOC(=O)c1c(-c2ccccc2)oc2ccc(NS(=O)(=O)c3ccc(C)cc3C)cc12	none (no result: D2 antagonist, D2 ag-1, D2 PAM-2)
Cc1ccc(/C=N/NC(=O)c2ccc(N(C)S(=O)(=O)c3ccccc3)cc2)cc1	D2 antagonist 48
Cc1ccc(CCNC(=O)Cc2ccc(NC3=NC4CS(=O)(=O)CC4S3)cc2)cc1 (centres undefined)	D2 antagonist 37.7
O=C(NC1CCN(Cc2ccccc2)CC1)C(NS(=O)(=O)c1cccc2nsnc12)c1ccccc1 (centres undefined)	D2 antagonist 35
CCCC(O)c1nc2ccccc2n1Cc1ccccc1OC (centres undefined)	none (no result: D2 antagonist, D2 ag-1, D2 PAM-2)
CCCN1CNc2c(c(=O)[nH]c(=S)n2-c2ccccc2Cl)C1	D2 PAM-1 68
Cc1cc2cc(CN(Cc3ccc4c(c3)OCO4)Cc3nnnn3C3CCCC3)c(=O)[nH]c2cc1C	none
CC1CCN(Cc2c(C#N)c3ccccc3n2C)CC1	D2 antagonist 74.4
Cc1cc(C)cc(NC(=O)C2CCCN(c3cnccn3)C2)c1 (centres undefined)	none (no result: D2 antagonist, D2 ag-1, D2 PAM-2)
CCCCS(=O)CC(CS(=O)CCCC)OC(=O)c1ccccc1 (centres undefined)	none
COc1ccc(C(=O)O/N=C(\N)Cc2ccc([N+](=O)[O-])cc2)c(OC)c1	D2 ag-1 41.9, D2 PAM-2 inconclusive
CCC(C)n1c(SCc2ccc(F)cc2Cl)nc2ccsc2c1=O (centres undefined)	none (no result: D2 antagonist, D2 ag-1, D2 PAM-2)
CC(=O)Oc1cccc(N2C(=O)c3cccc4c([N+](=O)[O-])ccc(c34)C2=O)c1	D2 ag-1 41, D2 PAM-2 107
CN(CC(=O)Nc1cccc(F)c1)S(=O)(=O)c1ccc2c(c1)n(C)c(=O)c(=O)n2C	none (no result: D2 antagonist, D2 ag-1, D2 ag-2, D2 PAM-2)
N#CC(C#N)=C1C=C2C=C(N3CCCCC3)CCC2CC1 (centres undefined)	D2 antagonist 86.8, D2 ag-1 inconclusive, D2 ag-2 132.1
COc1cc(-c2nc(-c3ccc(C)nc3OC)no2)cc(OC)c1OC	none (no result: D2 ag-1, D2 PAM-2)
Cc1cc(C)nc(/N=C(\N)Nc2ccc(S(=O)(=O)O)cc2)n1	none
Cc1ccc(S(=O)(=O)N(C)C)cc1NC(=O)CSc1ccc2c(c1)OCCO2	D2 antagonist 36.3
Cn1c(-c2ccc(S(=O)(=O)N3CCCC3)cc2)csc1=Nc1ccc(Cl)c(Cl)c1	none (no result: D2 antagonist, D2 ag-1, D2 PAM-2)
COc1ccccc1/C=C/c1nc(C#N)c(N2CCN(C)CC2)o1	none (no result: D2 antagonist, D2 ag-1, D2 PAM-2)
O=C1C(=O)c2ccccc2C(O)=C1c1cccc([N+](=O)[O-])c1	D2 antagonist 48
CCc1ccc(CNC(=O)Cn2nc(C)c3nn(-c4ccc(Cl)cc4)c(C)c3c2=O)cc1	none (no result: D2 antagonist, D2 ag-1, D2 PAM-2)
Cc1ccc(-n2c(=O)c3c(C)c(C)sc3n(CC(=O)NCc3ccccc3)c2=O)cc1C	none (no result: D2 antagonist, D2 ag-1, D2 PAM-2)
CCCn1nnnc1NCc1ccc(C(C)C)cc1	D2 antagonist 34
O=C(NNC(=S)Nc1ccccc1)c1ccncc1	D2 PAM-1 31
CC(=O)c1cccc(NC(=O)c2nc3ccccc3n(C)c2=O)c1	none (no result: D2 antagonist, D2 ag-1, D2 PAM-2)
CN(Cc1ccccc1)C(=O)c1ccc(NC(=O)Cc2ccc(NC(=O)C3CCN(C(=O)C4CCC4)CC3)cc2)cc1	none (no result: D2 PAM-1, D2 antagonist, D2 ag-2, D2 PAM-2)
O=C(NCCOCCn1c(=O)oc2ccccc21)Nc1ccc(Cl)cc1	none (no result: D2 PAM-1, D2 antagonist, D2 ag-1, D2 PAM-2)
COc1ccc(-c2nnc(NC(=O)c3ccccc3C)o2)cc1	D2 antagonist 51
